Growth data for eight compounds are collected here from PubChem BioAssay (NCI).

The structures appear in SMILES notation. The panel holds about 83,000 compounds, 20% with a hit somewhere; the sample as a whole holds those more often.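 In brief: 96-well plates, 48 h treatment, single concentration, percent growth endpoint.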 Unmarked numbers belong to inactive results. Activity calls are given as the source filed them. The calls were made as follows: active = growth percent below 10; inactive = the rest.

What all share (assay): NCI-60 one-dose screen, 48 h (100 = growth as untreated, 0 = no growth, -100 = all killed)
One assay relates to SK-MEL-2 melanoma. Conditions: 10 µM unless noted.
The next assay has as its system SN12C renal. To be noted: 10 µM unless noted.
The test system of the next assay is UO-31 renal. Conditions: 10 µM unless noted.
The test system of another assay is TK-10 renal. To be noted: 10 µM unless noted.
The next assay relates to ACHN renal. Conditions: 10 µM unless noted.
The test system of a further assay is CAKI-1 renal. Conditions: 10 µM unless noted.
The next assay relates to A498 renal. To be noted: 10 µM unless noted.
The test system of another assay is MOLT-4 leukemia. Conditions: 10 µM unless noted.
The test system of a further assay is SR leukemia. Conditions: 10 µM unless noted.
The subject of another assay is RPMI-8226 leukemia. To be noted: 10 µM.
The next assay concerns OVCAR-8 ovarian. To be noted: 10 µM unless noted.
The subject of another assay is OVCAR-5 ovarian. Conditions: 10 µM unless noted.
The next assay deals with OVCAR-4 ovarian. Conditions: 10 µM unless noted.
Another assay has as its system SK-OV-3 ovarian. Conditions: 10 µM.
The subject of a further assay is IGROV1 ovarian. To be noted: 10 µM unless noted.
A further assay relates to OVCAR-3 ovarian. Conditions: 10 µM unless noted.
The next assay deals with HS 578T breast. To be noted: 10 µM unless noted.
The subject of another assay is NCI/ADR-RES ovarian. To be noted: 10 µM unless noted.
Another assay deals with CCRF-CEM leukemia. To be noted: 10 µM unless noted.

With `Cc1nc2cc(Nc3nc(Nc4ccc(F)cc4)nc(N4CCCC4)n3)ccc2n1Cc1ccccc1`, the growth is -58% (active) with SK-MEL-2 melanoma; -62.9% (active) in the assay with SN12C renal; -68.7% (active) with UO-31 renal; -55.8% (active) with TK-10 renal; 11.5% with ACHN renal; -14.4% (active) with CAKI-1 renal. Besides, the growth in the assay on A498 renal was -19.3% (active); with MOLT-4 leukemia, -30.7% (active); in the assay with SR leukemia it was -27.9% (active); in the assay with RPMI-8226 leukemia, -47.4% (active); with OVCAR-8 ovarian it was -35.2% (active); with OVCAR-5 ovarian, -54.8% (active). Moreover, the growth in the assay with OVCAR-4 ovarian was 4.79% (active); with SK-OV-3 ovarian, -2.81% (active); in the assay with IGROV1 ovarian, -6.78% (active); with OVCAR-3 ovarian it was -84% (active); in the assay on HS 578T breast it was 30.6%; in the assay on NCI/ADR-RES ovarian it was -28% (active).
Regarding `COc1cccc(Nc2nc(NCCO)c3ccccc3n2)c1`, the growth is 103% in the assay on SK-MEL-2 melanoma; 81.6% in the assay on SN12C renal; 74.4% with UO-31 renal; 106% in the assay on TK-10 renal; 79.7% in the assay with ACHN renal; 70.6% in the assay with CAKI-1 renal. Moreover, the growth in the assay with A498 renal was 43.8%; in the assay on CCRF-CEM leukemia, 22.4%; in the assay on MOLT-4 leukemia, 48.1%; in the assay with SR leukemia, 47.1%; in the assay with RPMI-8226 leukemia it was 13.7%; in the assay on OVCAR-8 ovarian, 81.9%. In addition, the growth in the assay with OVCAR-5 ovarian is 101%; in the assay with SK-OV-3 ovarian it was 102%; in the assay on OVCAR-3 ovarian it was 61.5%; with HS 578T breast it was 62.4%; in the assay on NCI/ADR-RES ovarian, 63.9%.
Turning to `C[C@H]1C(=O)C23CCC1C[C@@]21O[C@@H]2C(C)(C)C=CC(=O)C23COC1=O`, the growth in the assay on SK-MEL-2 melanoma was 104%; with SN12C renal, 103%; in the assay on UO-31 renal, 81.5%; with TK-10 renal it was 98.9%; in the assay with ACHN renal, 104%; in the assay on CAKI-1 renal, 101%. In addition, the growth is 92% with A498 renal; 71.7% in the assay on CCRF-CEM leukemia; 102% in the assay on MOLT-4 leukemia; 102% with SR leukemia; 93.5% in the assay with RPMI-8226 leukemia; 101% in the assay on OVCAR-8 ovarian. The growth was 109% in the assay on OVCAR-5 ovarian; 108% in the assay on OVCAR-4 ovarian; 102% with SK-OV-3 ovarian; 110% in the assay with IGROV1 ovarian; 126% with OVCAR-3 ovarian; 109% in the assay with HS 578T breast. In addition, in the assay on NCI/ADR-RES ovarian, the growth was 106%.
For the compound `Fc1ccccc1Nc1ccc2nnc(-c3ccncc3)n2n1`, the growth in the assay with SK-MEL-2 melanoma was 92.8%; in the assay with SN12C renal, 103%; in the assay with UO-31 renal, 88%; in the assay with TK-10 renal, 114%; in the assay on ACHN renal, 99.6%; in the assay on CAKI-1 renal, 102%. For the same compound, the growth was 95.6% in the assay on A498 renal; 96.1% in the assay on CCRF-CEM leukemia; 98.8% in the assay on MOLT-4 leukemia; 95.4% in the assay on RPMI-8226 leukemia; 103% in the assay on OVCAR-8 ovarian; 97.3% with OVCAR-5 ovarian. Moreover, the growth is 107% in the assay with OVCAR-4 ovarian; 107% with SK-OV-3 ovarian; 105% with IGROV1 ovarian; 108% in the assay on OVCAR-3 ovarian; 105% with HS 578T breast; 99.2% with NCI/ADR-RES ovarian.
Turning to `Cc1nc2cc(Nc3nc(NCCO)nc(Nc4ccc(F)cc4)n3)ccc2n1Cc1ccccc1`, the growth is 122% in the assay with SK-MEL-2 melanoma; 91.1% with SN12C renal; 78.8% in the assay with UO-31 renal; 133% in the assay with TK-10 renal; 98.3% in the assay on ACHN renal; 100% in the assay with CAKI-1 renal. The growth was 66.2% in the assay on A498 renal; 1.93% (active) in the assay with CCRF-CEM leukemia; 14.2% in the assay with RPMI-8226 leukemia; 80% in the assay on OVCAR-8 ovarian; 114% in the assay on OVCAR-5 ovarian; 95.3% in the assay on OVCAR-4 ovarian. For the same compound, the growth in the assay with SK-OV-3 ovarian is 105%; in the assay on IGROV1 ovarian, 88.9%; in the assay with OVCAR-3 ovarian, 90.2%; in the assay on HS 578T breast, 107%; in the assay with NCI/ADR-RES ovarian it was 97.7%.
As to `CSc1ccc(OC(C)=O)cc1C`, the growth was 92.7% in the assay with SK-MEL-2 melanoma; 104% in the assay on SN12C renal; 77.2% in the assay with UO-31 renal; 91.1% in the assay with TK-10 renal; 98% in the assay on ACHN renal; 96.4% with CAKI-1 renal. Besides, the growth in the assay on A498 renal was 86.3%; in the assay with CCRF-CEM leukemia it was 88.5%; in the assay on MOLT-4 leukemia, 89.6%; with SR leukemia, 95.7%; in the assay on RPMI-8226 leukemia, 101%; in the assay with OVCAR-8 ovarian, 100%. In addition, the growth is 99.4% in the assay on OVCAR-5 ovarian; 99.6% in the assay on OVCAR-4 ovarian; 95% with SK-OV-3 ovarian; 103% in the assay with IGROV1 ovarian; 106% in the assay with OVCAR-3 ovarian; 103% in the assay on HS 578T breast. Further, the growth in the assay with NCI/ADR-RES ovarian is 103%.
Consider `COc1ccc(-n2ncc3c2ccc2cc(S(=O)(=O)c4ccccc4)c(=O)n(C)c23)cc1`, for which the growth in the assay with SK-MEL-2 melanoma was 96.3%; with SN12C renal, 101%; in the assay on UO-31 renal, 94.4%; in the assay on TK-10 renal it was 86.3%; in the assay on ACHN renal it was 75.4%; in the assay with CAKI-1 renal, 89.3%. The growth with A498 renal is 70.5%; in the assay on MOLT-4 leukemia, 103%; in the assay with SR leukemia, 86.1%; in the assay with RPMI-8226 leukemia it was 85.4%; with OVCAR-8 ovarian, 65.4%; in the assay on OVCAR-5 ovarian, 98.4%. The growth with OVCAR-4 ovarian is 6.65% (active); in the assay with SK-OV-3 ovarian, 83.5%; in the assay with IGROV1 ovarian, 109%; in the assay with OVCAR-3 ovarian, 91.1%; in the assay on HS 578T breast, 49.5%.
With `COC(=O)[C@@H]1CCCN1C(=O)[C@@H]1CCCN1C(=O)[C@@H](Cc1c[nH]c2ccccc12)NC(=S)Nc1cc(C(F)(F)F)cc(C(F)(F)F)c1`, the growth was 39.9% in the assay with SK-MEL-2 melanoma; 65.7% with SN12C renal; 41.4% in the assay with UO-31 renal; 83.5% in the assay with TK-10 renal; 61.9% with ACHN renal; 56.9% in the assay on CAKI-1 renal. The growth in the assay on A498 renal was 99.6%; in the assay with CCRF-CEM leukemia, 19.9%; in the assay on MOLT-4 leukemia it was 22.3%; with SR leukemia, -17.5% (active); in the assay with OVCAR-8 ovarian, 67.6%; in the assay on OVCAR-5 ovarian it was 91%. Moreover, the growth with OVCAR-4 ovarian was 42%; in the assay on SK-OV-3 ovarian it was 90.9%; with IGROV1 ovarian it was 36%; in the assay on OVCAR-3 ovarian, 44.1%; in the assay on HS 578T breast, 59.2%; in the assay with NCI/ADR-RES ovarian, 99.8%.
